Experimental data reported in ChEMBL document CHEMBL1961873, “Compounds: GSK PKIS; Assays: Nanosyn kinase panel” (2012).

Key:
[1] = target: T1, Ephrin type-B receptor 2 (Homo sapiens) (UniProt P29323); settings: at 1 µM
T1 sequence (whole entry): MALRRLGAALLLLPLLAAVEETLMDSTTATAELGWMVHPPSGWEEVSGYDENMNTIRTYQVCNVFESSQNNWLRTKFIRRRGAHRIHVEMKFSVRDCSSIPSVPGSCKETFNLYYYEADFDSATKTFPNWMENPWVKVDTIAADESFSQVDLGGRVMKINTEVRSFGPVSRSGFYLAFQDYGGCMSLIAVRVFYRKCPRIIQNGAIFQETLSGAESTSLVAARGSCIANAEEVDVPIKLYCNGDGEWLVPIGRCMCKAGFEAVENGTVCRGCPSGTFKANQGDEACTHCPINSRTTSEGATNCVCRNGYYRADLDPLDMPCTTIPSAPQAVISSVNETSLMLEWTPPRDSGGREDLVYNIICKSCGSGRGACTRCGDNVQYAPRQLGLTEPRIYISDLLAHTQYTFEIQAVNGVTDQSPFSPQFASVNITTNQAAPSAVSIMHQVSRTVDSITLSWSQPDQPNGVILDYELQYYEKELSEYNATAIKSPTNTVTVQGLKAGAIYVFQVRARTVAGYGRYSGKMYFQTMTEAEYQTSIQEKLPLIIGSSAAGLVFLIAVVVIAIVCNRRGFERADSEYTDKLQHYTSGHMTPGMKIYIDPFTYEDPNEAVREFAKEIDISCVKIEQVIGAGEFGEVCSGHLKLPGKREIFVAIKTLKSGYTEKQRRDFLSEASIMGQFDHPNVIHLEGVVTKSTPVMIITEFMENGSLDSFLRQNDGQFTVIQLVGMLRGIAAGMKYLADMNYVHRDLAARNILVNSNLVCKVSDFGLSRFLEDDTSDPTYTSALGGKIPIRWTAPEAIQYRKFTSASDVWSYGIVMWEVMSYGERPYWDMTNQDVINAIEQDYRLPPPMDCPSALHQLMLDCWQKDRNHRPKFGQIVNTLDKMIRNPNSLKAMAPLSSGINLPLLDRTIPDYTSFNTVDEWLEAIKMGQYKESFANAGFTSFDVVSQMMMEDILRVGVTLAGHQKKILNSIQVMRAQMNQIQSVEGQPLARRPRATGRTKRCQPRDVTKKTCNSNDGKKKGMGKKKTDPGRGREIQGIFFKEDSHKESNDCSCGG

[2] = target: T2, Ephrin type-B receptor 3 (Homo sapiens) (UniProt P54753); settings: at 0.1 µM
T2 sequence (whole entry): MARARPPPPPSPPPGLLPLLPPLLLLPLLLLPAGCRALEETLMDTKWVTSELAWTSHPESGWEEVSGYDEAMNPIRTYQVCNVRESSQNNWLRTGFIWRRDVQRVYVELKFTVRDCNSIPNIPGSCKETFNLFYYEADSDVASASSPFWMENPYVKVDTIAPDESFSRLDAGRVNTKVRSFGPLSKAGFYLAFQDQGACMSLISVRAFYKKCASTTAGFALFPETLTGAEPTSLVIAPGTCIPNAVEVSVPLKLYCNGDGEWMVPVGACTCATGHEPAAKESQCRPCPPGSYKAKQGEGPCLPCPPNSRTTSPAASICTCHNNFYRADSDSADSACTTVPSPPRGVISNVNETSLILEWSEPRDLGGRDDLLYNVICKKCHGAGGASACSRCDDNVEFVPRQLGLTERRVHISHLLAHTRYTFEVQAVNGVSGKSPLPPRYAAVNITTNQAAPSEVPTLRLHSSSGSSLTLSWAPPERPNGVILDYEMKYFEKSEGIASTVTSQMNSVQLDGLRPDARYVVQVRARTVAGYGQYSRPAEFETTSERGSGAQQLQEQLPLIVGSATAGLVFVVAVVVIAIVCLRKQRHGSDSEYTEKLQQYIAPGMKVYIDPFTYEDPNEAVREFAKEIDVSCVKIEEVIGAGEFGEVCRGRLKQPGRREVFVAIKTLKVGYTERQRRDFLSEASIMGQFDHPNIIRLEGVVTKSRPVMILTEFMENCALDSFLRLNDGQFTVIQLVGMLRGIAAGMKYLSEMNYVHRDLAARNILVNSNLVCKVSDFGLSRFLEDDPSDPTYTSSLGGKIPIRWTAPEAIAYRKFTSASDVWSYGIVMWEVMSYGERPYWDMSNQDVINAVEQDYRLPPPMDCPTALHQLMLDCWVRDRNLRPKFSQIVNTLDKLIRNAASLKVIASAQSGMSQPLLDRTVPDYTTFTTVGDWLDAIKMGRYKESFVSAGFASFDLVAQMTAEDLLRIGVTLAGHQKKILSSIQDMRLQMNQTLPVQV

[3] = target: T2, Ephrin type-B receptor 3 (Homo sapiens); settings: at 1 µM
[4] = target: T3, Ephrin type-B receptor 4 (Homo sapiens) (UniProt P54760); settings: at 0.1 µM
T3 sequence (whole entry): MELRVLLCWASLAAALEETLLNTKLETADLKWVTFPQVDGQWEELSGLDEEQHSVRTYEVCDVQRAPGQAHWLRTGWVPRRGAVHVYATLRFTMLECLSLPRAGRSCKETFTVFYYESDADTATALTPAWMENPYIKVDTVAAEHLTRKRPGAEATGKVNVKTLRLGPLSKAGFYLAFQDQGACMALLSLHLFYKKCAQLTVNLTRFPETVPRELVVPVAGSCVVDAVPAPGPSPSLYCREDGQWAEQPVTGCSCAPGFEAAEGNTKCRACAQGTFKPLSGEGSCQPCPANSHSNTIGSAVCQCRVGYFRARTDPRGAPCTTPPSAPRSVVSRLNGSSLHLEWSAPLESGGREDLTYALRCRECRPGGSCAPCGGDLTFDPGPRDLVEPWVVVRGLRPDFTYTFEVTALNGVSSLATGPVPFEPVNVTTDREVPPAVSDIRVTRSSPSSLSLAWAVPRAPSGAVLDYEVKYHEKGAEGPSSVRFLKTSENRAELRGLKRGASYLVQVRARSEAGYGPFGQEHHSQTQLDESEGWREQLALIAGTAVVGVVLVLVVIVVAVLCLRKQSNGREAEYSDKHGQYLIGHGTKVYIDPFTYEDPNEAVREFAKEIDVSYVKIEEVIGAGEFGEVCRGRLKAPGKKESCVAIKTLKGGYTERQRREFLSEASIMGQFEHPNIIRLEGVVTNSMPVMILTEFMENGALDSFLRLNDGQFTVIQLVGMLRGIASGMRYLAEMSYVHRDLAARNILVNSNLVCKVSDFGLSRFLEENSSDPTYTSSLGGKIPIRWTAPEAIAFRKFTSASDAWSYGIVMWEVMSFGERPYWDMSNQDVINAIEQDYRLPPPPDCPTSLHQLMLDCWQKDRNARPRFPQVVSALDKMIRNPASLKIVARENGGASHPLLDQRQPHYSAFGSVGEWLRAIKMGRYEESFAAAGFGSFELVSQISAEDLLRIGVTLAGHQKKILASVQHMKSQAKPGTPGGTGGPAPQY

[5] = target: T3, Ephrin type-B receptor 4 (Homo sapiens); settings: at 1 µM
[6] = target: Receptor tyrosine-protein kinase erbB-2 (Homo sapiens) (UniProt P04626); settings: at 0.1 µM
Sequence of Receptor tyrosine-protein kinase erbB-2 (Homo sapiens) (P04626 whole entry): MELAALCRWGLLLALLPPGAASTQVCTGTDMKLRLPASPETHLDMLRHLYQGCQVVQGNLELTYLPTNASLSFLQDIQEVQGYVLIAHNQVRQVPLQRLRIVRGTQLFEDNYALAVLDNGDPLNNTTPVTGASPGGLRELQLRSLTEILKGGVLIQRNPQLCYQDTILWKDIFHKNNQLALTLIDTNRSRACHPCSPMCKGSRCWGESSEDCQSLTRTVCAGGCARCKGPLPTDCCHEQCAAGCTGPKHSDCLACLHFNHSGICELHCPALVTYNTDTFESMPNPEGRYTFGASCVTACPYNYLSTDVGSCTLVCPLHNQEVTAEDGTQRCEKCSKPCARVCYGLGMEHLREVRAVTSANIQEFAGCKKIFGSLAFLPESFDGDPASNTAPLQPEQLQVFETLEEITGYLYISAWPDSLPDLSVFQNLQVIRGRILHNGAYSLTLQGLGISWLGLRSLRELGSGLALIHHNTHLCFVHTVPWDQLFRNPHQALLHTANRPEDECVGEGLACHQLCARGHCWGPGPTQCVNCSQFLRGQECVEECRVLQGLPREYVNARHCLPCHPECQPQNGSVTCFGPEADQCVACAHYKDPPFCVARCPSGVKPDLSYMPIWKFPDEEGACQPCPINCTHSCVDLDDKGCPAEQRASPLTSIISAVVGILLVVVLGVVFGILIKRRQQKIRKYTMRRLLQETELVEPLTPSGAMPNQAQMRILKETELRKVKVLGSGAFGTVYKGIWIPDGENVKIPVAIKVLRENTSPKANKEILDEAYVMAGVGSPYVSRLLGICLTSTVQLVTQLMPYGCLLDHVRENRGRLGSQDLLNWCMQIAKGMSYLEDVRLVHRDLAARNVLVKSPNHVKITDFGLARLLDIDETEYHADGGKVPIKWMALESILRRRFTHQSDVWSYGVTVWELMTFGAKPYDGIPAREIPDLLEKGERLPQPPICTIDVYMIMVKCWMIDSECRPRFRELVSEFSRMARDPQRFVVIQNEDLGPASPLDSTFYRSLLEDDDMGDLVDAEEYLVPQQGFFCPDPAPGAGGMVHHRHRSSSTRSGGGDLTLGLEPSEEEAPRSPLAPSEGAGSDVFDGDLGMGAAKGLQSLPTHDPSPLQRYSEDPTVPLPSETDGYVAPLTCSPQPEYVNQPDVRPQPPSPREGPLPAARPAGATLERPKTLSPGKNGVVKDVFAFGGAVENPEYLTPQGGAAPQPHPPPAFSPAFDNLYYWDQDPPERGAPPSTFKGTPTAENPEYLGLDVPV

[7] = target: Receptor tyrosine-protein kinase erbB-2 (Homo sapiens) (UniProt P04626); settings: at 1 µM
[8] = target: Receptor tyrosine-protein kinase erbB-4 (Homo sapiens) (UniProt Q15303); settings: at 0.1 µM
Sequence of Receptor tyrosine-protein kinase erbB-4 (Homo sapiens) (Q15303 whole entry): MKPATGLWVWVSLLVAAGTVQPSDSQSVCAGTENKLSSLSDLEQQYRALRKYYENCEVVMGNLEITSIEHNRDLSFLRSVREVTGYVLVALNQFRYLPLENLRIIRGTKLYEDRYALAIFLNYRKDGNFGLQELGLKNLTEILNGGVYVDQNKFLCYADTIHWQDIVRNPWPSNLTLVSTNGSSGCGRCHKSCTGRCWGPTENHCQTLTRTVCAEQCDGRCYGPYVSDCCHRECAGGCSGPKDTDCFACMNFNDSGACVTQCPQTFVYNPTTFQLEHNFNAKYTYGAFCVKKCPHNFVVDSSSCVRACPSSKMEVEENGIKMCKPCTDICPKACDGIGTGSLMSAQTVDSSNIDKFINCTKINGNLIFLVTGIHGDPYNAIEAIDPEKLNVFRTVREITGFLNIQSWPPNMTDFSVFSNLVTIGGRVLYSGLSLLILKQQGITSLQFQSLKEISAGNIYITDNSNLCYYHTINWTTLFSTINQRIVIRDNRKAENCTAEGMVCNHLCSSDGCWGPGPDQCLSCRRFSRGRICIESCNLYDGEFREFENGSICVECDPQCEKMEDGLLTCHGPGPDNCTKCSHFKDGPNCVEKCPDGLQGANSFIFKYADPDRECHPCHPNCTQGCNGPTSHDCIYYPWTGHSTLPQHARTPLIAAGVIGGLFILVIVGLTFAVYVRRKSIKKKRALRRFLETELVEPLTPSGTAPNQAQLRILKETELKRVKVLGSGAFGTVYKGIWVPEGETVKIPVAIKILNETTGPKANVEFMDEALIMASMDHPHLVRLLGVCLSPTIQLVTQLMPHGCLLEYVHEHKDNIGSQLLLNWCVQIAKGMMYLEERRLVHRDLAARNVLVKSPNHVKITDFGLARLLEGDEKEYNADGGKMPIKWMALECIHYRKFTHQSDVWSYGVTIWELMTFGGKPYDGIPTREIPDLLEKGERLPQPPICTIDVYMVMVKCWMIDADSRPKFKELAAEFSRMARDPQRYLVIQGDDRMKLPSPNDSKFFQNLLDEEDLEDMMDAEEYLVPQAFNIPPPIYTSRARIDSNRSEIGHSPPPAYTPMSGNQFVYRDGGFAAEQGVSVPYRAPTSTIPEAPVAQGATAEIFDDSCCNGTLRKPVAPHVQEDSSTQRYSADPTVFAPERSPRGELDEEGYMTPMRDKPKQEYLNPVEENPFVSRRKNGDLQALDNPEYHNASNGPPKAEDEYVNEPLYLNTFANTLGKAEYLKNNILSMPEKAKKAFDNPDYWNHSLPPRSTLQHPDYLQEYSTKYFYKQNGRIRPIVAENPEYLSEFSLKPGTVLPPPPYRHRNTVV

[9] = target: Receptor tyrosine-protein kinase erbB-4 (Homo sapiens) (UniProt Q15303); settings: at 1 µM
[10] = target: Tyrosine-protein kinase Fer (Homo sapiens) (UniProt P16591); settings: at 0.1 µM;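 further: reported figures are averaged percent inhibition of FER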
Sequence of Tyrosine-protein kinase Fer (Homo sapiens) (P16591 whole entry, looked up): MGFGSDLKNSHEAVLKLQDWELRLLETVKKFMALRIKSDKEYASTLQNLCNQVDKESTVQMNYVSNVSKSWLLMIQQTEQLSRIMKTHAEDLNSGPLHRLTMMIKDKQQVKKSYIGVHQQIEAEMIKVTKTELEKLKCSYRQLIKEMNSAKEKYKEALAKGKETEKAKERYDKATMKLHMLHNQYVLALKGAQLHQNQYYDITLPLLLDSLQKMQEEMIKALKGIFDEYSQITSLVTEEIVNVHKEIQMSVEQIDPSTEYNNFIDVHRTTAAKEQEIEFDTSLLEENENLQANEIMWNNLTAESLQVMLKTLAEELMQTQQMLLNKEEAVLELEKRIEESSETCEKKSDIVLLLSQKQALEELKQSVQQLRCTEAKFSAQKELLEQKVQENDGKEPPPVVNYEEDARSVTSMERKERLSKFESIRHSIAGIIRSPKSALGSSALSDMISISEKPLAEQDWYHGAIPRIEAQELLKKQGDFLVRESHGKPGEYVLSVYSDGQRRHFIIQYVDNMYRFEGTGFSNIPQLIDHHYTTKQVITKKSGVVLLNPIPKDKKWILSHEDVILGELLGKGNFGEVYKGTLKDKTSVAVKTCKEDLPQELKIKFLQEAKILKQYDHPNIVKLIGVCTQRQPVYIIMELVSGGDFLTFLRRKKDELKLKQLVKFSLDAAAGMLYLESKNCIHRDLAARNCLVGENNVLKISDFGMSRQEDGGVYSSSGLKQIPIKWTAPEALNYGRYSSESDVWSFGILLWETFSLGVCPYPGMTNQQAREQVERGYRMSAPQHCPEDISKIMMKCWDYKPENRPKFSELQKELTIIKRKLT

SMILES | inhibition [1] [%] | inhibition [2] [%] | inhibition [3] [%] | inhibition [4] [%] | inhibition [5] [%] | inhibition [6] [%] | inhibition [7] [%] | inhibition [8] [%] | inhibition [9] [%] | inhibition [10] [%]
COc1cc(N2CCN(C(C)C)CC2)ccc1Nc1nc(Nc2ccc(F)cc2C(N)=O)c2cc[nH]c2n1 | 1.15 | 2.78 | 2.03 | 1.77 | 1.31 | 2.4 | 3.8 | 35.2 | 76.8 | 62.8
CCn1c(-c2nonc2N)nc2c(C#CC(C)(C)O)ncc(OC3CCNCC3)c21 | 4.11 | 3.01 | 4.06 | 1.92 | 1.63 | 5.64 | 3.93 | 5.65 | 10.3 | -0.68
Nc1ncc(-c2cccc(S(N)(=O)=O)c2)c2scc(-c3ccc(F)c(Cl)c3)c12 | 88.7 | 9.18 | 22 | 49.3 | 87.1 | 4.06 | 6.32 | 13.2 | 29.6 | 5.25
CS(=O)(=O)CCNCc1ccc(-c2ccc3ncnc(Nc4ccc(OCc5ccccc5)c(C(F)(F)F)c4)c3c2)o1 | 5.29 | 2.9 | 3.77 | 3.21 | 3.55 | -0.56 | 10.4 | 9.71 | 33.4 | 4.03
FC(F)(F)c1cccc(-c2nn3ncccc3c2-c2ccnc(Nc3ccc4c(c3)OCCO4)n2)c1 | 18.1 | 5.94 | 3 | 2.8 | 21.3 | 1.37 | 11.4 | 48.3 | 81.5 | 0.32
CCOc1ccc2c(-c3ccnc(Nc4cccc(C(F)(F)F)c4)n3)cnn2n1 | 9.64 | 3.96 | 2.33 | 1.01 | 2.81 | 4.13 | 2.54 | 7.09 | 6.85 | 1.8
Cc1ccc(O)cc1Nc1ccnc2cc(-c3ccccn3)ccc12 | 91.9 | 18.1 | 53.3 | 87.3 | 95.1 | 2.16 | 11.6 | 35.1 | 75.6 | 5.39
CCN(CC)S(=O)(=O)c1ccc(OC)c(Nc2ncc(-c3ccccc3)o2)c1 | 15.1 | 3.77 | 0.54 | 0.17 | 7.93 | 0.91 | 2.81 | 7.08 | 6.51 | 0.84
Fc1ccc(-c2cc(-c3c[nH]nc3-c3ccccn3)ccn2)cc1 | 10.6 | 7.2 | 4.44 | 3.71 | 0.96 | 4.82 | 6.84 | 8.5 | 12.7 | 4.53
COc1ccc(-c2nn3ncccc3c2-c2ccnc(Nc3ccc4c(c3)OCCO4)n2)cc1 | 35 | 1.77 | 6.41 | -0.35 | 15.6 | 0.95 | 17.2 | 55.9 | 108 | 1.56
Nc1nc(-c2ccc(F)cc2)c(-c2ccc3ncccc3n2)s1 | 15.2 | 5.51 | 5.14 | 1.8 | 5.58 | 4.65 | 6.61 | 16.8 | 48.5 | 2.2
CCn1cc(-c2ccnc3[nH]ccc23)c(-c2cccc(NC(=O)Nc3ccc(OCc4ccccc4)cc3)c2)n1 | -2.78 | 0.02 | 0.9 | -1.27 | 3.47 | 2.85 | 2.75 | 9.5 | 63.5 | 0.08
c1ccc(COc2ccc(Nc3ncnc4ccc(-c5ccco5)cc34)cc2)cc1 | 1.06 | 0.82 | 3.5 | -0.6 | 1.67 | -0.16 | 20 | 20.1 | 79.3 | 1.72
CCCN1CCC(c2ccc(Nc3nc(Nc4cc(F)ccc4C(N)=O)c4cc[nH]c4n3)c(OC)c2)CC1 | 8.57 | 7.06 | 2.33 | 3.08 | 2.91 | 5.68 | 12.9 | 34.8 | 76.3 | 77
COc1cccc(-c2c[nH]c3c(N/N=C/c4ccncc4)ncnc23)c1 | 25.9 | 3.32 | -5.7 | 3.21 | 13.5 | 0.26 | 2.47 | 8.94 | 21.9 | 4.27
CC(C)COC(=O)c1ccc2c(c1)/C(=C/Nc1ccc(S(N)(=O)=O)cc1)C(=O)N2 | -4.93 | 0.34 | -4.87 | -1.38 | 1.51 | -2.55 | -0.17 | -2.58 | -2.34 | 0.76
COc1ccc(-c2cc3c(N)ncnc3o2)cc1 | 4.07 | -1.39 | 0.05 | 0.49 | 0.16 | -0.84 | 0.38 | -1.91 | 1.85 | -0.15
